The source of these data is article PMC7862700, “An all-to-all approach to the identification of sequence-specific readers for epigenetic DNA modifications on cytosine”.

What all share (assay): DAPPL (digital affinity profiling via proximity ligation, sequencing); 10 mM Tris-HCl pH 7.5, 50 mM NaCl, 1 mM DTT, 4% glycerol, room temperature, 30 min; GST-TFs on glutathione beads, 16-mer random dsDNA library, 0.1% formaldehyde crosslink after washing; high values mean tight binding
The target in assay [1] is T1, FLI1 (Homo sapiens, UniProt Q01543 1-452).
T1 sequence: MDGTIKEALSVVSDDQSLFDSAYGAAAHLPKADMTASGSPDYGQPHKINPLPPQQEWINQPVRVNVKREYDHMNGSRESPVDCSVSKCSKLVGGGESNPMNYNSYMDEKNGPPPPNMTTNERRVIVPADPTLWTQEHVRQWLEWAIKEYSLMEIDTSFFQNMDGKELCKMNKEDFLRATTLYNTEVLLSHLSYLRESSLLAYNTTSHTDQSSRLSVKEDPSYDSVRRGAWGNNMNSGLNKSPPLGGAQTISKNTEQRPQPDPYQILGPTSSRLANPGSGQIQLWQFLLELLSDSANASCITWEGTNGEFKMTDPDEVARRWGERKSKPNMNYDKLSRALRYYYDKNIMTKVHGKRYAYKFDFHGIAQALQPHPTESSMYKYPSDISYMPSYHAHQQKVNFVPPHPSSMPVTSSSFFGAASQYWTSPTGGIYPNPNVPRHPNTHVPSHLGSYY
Particulars: protein: recombinant; tags: N-terminal GST; dsDNA, one strand shown. The gist of the method: (§1)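 Pools of DNA-barcoded human transcription factors, expressed in yeast as GST fusions on glutathione beads and combined with a tag-only sample, were incubated with 200 nmole of a 16-mer random double-stranded DNA library. Incubation took 30 min at room temperature in Tris/NaCl/DTT/glycerol buffer and was followed by washing, 0.1% formaldehyde crosslinking, proximity ligation (BsaI/T4 ligase, 1 h, 37 °C), PCR amplification and sequencing on an Illumina NextSeq500. Binding signal is the ratio of a hexamer's read frequency for a factor to its frequency for the tag-only sample.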

Assay [2] addresses T2, ELK1 (Homo sapiens, UniProt P19419 1-428).
T2 sequence: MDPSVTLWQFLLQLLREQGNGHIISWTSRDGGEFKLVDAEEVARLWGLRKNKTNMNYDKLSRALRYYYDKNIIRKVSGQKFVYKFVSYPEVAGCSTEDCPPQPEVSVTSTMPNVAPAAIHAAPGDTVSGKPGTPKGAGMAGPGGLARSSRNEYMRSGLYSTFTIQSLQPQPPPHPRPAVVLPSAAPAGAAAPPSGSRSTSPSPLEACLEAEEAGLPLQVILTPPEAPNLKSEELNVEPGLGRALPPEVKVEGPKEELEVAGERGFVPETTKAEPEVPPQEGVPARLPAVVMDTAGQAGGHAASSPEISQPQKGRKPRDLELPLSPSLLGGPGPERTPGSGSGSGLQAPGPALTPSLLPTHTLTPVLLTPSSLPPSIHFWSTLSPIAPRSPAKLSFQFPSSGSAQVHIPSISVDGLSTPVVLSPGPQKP
Particulars: protein: recombinant; tags: N-terminal GST; dsDNA, one strand shown. The gist of the method: as §1

In assay [3] the target is T3, GABPA (Homo sapiens, UniProt Q06546 1-454).
T3 sequence: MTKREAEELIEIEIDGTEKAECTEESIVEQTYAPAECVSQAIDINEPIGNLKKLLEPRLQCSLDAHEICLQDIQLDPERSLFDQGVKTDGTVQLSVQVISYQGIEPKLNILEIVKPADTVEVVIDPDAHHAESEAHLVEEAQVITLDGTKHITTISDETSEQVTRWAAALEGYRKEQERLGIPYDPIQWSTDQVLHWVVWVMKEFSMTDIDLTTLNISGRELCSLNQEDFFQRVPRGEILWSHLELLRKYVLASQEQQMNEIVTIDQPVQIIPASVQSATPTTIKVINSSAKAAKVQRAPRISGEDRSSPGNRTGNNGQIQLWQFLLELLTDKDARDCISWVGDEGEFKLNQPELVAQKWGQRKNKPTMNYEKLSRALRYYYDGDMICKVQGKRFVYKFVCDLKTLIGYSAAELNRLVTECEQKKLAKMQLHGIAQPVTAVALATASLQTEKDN
Particulars: protein: recombinant; tags: N-terminal GST; dsDNA, one strand shown. The gist of the method:
as §1

Assay [4] concerns the target T4, ERG (Homo sapiens, UniProt P11308 1-479).
T4 sequence: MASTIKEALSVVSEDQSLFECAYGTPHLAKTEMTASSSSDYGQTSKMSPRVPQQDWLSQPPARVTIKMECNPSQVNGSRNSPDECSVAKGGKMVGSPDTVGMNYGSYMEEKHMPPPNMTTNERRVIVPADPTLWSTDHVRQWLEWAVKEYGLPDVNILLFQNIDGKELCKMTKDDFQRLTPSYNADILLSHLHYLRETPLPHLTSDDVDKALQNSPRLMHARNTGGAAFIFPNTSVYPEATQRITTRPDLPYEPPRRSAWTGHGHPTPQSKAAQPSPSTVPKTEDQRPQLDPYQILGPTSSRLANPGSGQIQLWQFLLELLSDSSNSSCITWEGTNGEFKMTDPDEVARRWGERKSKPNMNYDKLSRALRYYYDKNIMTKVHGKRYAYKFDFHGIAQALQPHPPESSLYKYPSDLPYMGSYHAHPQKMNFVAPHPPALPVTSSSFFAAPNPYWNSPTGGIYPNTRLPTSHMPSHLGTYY
Particulars: protein: recombinant; tags: N-terminal GST; dsDNA, one strand shown. The gist of the method:
as §1

Assay [5] concerns the target ELF1 (Homo sapiens, UniProt P32519 1-619). Particulars: protein: recombinant; tags: N-terminal GST; dsDNA, one strand shown. The gist of the method:
as §1

Assay [6] has as its target T5, EHF (Homo sapiens, UniProt Q9NZC4 1-300).
T5 sequence: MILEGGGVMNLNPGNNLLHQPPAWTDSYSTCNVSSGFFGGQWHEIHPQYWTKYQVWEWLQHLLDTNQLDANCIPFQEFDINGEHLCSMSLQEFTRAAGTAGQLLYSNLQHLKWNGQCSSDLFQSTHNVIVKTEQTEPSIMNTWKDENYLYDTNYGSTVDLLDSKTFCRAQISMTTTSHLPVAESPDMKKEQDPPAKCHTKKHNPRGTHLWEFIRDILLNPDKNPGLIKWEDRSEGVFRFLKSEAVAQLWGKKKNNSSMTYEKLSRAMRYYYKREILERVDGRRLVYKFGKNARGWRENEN
Particulars: protein: recombinant; tags: N-terminal GST; dsDNA, one strand shown. The procedure, abridged:
as §1

Assay [7] has as its target SPIB (Homo sapiens, UniProt Q01892 1-262). Particulars: protein: recombinant; tags: N-terminal GST; dsDNA, one strand shown. The gist of the method: as §1
Assay [8] deals with T6, ELK3 (Homo sapiens, UniProt P41970 1-407).
T6 sequence: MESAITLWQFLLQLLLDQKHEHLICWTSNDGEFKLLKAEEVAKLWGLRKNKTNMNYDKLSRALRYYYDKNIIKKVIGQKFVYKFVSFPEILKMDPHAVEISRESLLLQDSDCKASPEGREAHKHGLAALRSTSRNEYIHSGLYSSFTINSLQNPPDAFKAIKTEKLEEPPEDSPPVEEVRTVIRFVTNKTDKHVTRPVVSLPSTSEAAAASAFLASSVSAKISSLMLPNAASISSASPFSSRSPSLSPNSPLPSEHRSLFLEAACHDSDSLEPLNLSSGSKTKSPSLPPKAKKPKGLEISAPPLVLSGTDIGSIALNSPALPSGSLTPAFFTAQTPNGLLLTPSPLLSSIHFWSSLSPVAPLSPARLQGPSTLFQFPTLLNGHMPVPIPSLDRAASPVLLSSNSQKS
Particulars: protein: recombinant; tags: N-terminal GST; dsDNA, one strand shown. The gist of the method:
as §1

The target of assay [9] is T7, FEV (Homo sapiens, UniProt Q99581 1-238).
T7 sequence: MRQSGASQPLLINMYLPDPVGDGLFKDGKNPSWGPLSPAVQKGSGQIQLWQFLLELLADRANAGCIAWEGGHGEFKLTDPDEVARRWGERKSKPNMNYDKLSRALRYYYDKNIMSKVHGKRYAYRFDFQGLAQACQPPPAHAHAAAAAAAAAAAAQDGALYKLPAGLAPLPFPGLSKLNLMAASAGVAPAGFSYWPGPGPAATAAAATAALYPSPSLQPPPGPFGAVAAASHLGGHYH
Particulars: protein: recombinant; tags: N-terminal GST; dsDNA, one strand shown. The gist of the method: as §1

The target in assay [10] is ETV5 (Homo sapiens, UniProt P41161 1-510). Particulars: protein: recombinant; tags: N-terminal GST; dsDNA, one strand shown. The gist of the method:
as §1

The target of assay [11] is HSF1 (Homo sapiens, UniProt Q00613 1-529). Particulars: protein: recombinant; tags: N-terminal GST; chain copies: 3; dsDNA, one strand shown. The procedure, abridged:
as §1

The target in assay [12] is T8, SPIC (Homo sapiens, UniProt Q8N5J4 1-248).
T8 sequence: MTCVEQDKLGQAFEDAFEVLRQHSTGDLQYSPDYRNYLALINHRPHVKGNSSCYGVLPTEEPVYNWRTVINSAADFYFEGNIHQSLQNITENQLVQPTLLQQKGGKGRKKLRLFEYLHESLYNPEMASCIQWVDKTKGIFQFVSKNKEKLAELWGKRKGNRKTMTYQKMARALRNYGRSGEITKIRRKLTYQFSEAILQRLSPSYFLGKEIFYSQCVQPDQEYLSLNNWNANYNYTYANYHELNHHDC
Particulars: protein: recombinant; tags: N-terminal GST; dsDNA, one strand shown. The procedure, abridged:
as §1

The target in assay [13] is ELF4 (Homo sapiens, UniProt Q99607 1-663). Particulars: protein: recombinant; tags: N-terminal GST; dsDNA, one strand shown. The procedure, abridged: as §1
For assay [14], the target named is T9, ELK4 (Homo sapiens, UniProt P28324-2 1-405).
T9 sequence: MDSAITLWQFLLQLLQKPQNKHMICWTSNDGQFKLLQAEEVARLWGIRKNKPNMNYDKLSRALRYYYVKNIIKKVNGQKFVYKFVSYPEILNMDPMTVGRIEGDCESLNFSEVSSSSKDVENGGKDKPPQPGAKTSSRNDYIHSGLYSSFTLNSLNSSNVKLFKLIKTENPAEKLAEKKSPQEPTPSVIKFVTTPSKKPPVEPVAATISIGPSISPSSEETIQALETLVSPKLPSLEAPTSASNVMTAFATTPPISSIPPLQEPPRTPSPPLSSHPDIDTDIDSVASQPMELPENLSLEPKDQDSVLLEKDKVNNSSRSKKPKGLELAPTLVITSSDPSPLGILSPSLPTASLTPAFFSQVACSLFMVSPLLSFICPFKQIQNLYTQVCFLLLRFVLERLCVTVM
Particulars: protein: recombinant; tags: N-terminal GST; dsDNA, one strand shown. The procedure, abridged:
as §1

The target in assay [15] is T10, ETV2 (Homo sapiens, UniProt O00321 1-342).
T10 sequence: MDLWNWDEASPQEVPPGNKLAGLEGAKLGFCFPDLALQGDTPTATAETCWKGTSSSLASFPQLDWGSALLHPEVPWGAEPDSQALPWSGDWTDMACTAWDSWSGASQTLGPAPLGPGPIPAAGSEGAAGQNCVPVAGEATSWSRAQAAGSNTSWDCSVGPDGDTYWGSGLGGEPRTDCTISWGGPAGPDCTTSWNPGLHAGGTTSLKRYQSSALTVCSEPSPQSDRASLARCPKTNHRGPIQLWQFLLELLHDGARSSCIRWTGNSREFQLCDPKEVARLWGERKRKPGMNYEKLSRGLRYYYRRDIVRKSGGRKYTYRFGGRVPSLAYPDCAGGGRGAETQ
Particulars: protein: recombinant; tags: N-terminal GST; dsDNA, one strand shown. The procedure, abridged:
as §1

Assay [16] concerns the target T11, ELF3 (Homo sapiens, UniProt P78545 1-371).
T11 sequence: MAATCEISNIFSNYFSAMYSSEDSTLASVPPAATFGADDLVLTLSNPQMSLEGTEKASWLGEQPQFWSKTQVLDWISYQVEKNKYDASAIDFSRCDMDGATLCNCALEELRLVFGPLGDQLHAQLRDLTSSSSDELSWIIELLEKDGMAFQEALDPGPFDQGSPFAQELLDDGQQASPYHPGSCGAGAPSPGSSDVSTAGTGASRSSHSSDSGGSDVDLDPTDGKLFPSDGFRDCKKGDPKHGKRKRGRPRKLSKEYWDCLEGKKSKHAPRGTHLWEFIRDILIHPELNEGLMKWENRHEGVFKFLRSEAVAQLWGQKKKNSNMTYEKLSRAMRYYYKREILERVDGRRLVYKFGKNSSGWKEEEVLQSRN
Particulars: protein: recombinant; tags: N-terminal GST; dsDNA, one strand shown. The gist of the method:
as §1

In assay [17] the target is CRX (Homo sapiens, UniProt O43186 1-299). Particulars: protein: recombinant; tags: N-terminal GST; dsDNA, one strand shown. The gist of the method:
as §1

The target of assay [18] is ETV1 (Homo sapiens, UniProt P50549 1-477). Particulars: protein: recombinant; tags: N-terminal GST; dsDNA, one strand shown. The procedure, abridged:
as §1

Sequence of ETV1 (P50549 whole entry): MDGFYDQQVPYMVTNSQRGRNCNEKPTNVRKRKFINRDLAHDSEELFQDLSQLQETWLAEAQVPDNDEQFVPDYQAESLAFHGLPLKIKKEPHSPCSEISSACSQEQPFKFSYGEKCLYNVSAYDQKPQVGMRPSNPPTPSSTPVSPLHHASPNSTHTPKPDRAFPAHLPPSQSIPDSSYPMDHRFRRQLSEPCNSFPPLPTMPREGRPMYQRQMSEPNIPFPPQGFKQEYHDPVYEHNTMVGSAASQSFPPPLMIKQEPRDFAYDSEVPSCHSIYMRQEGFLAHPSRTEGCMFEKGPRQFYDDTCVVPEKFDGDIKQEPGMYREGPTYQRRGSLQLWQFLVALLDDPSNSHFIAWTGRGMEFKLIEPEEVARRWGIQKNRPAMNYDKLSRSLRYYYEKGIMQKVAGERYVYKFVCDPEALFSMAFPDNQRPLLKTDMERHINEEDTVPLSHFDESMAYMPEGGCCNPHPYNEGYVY
Sequence of ELF4 (Q99607 whole entry): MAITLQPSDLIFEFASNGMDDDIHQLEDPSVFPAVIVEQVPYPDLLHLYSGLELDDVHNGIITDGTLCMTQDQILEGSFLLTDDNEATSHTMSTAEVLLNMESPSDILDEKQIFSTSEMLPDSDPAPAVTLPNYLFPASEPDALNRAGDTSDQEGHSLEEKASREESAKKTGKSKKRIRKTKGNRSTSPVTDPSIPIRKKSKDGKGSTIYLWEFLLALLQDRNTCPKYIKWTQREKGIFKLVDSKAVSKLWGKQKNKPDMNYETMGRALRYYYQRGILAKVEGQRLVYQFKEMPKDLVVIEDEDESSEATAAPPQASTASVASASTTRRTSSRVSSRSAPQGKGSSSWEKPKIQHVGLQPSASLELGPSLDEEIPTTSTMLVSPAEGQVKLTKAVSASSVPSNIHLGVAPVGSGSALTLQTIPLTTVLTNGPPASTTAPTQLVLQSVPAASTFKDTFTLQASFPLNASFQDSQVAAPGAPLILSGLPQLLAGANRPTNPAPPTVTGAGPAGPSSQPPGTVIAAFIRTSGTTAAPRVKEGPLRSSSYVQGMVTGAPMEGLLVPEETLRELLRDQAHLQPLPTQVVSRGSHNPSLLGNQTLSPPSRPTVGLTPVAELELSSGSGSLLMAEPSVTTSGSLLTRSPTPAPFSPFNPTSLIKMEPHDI
Sequence of SPIB (Q01892 whole entry): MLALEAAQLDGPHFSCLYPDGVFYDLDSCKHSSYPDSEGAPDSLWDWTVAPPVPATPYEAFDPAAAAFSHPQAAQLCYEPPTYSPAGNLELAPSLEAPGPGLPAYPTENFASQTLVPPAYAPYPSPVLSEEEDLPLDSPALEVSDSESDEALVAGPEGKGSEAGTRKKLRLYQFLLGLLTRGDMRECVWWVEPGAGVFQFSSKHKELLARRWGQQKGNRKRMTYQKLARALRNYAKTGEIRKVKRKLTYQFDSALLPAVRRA
Sequence of ELF1 (P32519 whole entry): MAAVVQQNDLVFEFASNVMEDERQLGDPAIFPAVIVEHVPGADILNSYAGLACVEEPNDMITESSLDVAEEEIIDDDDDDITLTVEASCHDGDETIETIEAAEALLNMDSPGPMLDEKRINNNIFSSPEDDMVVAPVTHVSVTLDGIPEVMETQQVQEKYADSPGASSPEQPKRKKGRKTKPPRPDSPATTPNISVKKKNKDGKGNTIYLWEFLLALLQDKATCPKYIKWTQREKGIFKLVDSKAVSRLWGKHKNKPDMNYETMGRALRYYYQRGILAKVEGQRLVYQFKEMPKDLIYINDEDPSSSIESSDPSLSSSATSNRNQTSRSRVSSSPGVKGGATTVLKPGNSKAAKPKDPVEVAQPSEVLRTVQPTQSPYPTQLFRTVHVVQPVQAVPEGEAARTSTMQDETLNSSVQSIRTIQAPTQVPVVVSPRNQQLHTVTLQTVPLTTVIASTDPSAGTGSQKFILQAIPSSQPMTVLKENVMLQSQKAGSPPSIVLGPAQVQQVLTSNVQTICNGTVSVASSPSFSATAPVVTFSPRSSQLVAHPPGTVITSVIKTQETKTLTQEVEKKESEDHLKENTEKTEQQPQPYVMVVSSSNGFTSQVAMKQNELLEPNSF
Sequence of ETV5 (P41161 whole entry): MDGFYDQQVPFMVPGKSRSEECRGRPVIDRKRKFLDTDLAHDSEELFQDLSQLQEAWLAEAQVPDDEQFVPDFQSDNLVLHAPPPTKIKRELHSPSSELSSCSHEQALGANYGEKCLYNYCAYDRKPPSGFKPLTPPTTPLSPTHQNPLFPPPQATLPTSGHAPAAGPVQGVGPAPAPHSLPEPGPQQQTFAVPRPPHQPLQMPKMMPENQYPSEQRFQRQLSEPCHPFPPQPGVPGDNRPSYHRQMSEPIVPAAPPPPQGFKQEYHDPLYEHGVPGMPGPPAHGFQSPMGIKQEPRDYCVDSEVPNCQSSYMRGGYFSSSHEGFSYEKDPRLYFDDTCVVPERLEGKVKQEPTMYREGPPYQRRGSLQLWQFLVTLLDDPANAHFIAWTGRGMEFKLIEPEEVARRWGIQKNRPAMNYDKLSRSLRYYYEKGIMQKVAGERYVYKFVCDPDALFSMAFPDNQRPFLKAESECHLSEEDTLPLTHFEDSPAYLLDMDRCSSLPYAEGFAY
Sequence of HSF1 (Q00613 whole entry): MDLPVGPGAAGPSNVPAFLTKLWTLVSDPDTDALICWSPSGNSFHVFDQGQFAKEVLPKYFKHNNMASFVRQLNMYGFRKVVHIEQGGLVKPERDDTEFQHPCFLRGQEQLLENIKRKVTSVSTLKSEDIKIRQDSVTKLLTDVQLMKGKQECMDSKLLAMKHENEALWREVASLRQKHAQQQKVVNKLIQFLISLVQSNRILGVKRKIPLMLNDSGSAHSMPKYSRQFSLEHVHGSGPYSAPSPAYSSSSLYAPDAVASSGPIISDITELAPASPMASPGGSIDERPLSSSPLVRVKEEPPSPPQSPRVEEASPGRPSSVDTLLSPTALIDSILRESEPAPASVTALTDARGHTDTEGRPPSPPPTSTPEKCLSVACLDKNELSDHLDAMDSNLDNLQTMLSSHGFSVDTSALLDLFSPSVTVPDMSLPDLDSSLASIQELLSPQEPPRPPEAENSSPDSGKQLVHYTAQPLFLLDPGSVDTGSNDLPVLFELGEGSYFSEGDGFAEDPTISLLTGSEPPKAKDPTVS
Sequence of CRX (O43186 whole entry): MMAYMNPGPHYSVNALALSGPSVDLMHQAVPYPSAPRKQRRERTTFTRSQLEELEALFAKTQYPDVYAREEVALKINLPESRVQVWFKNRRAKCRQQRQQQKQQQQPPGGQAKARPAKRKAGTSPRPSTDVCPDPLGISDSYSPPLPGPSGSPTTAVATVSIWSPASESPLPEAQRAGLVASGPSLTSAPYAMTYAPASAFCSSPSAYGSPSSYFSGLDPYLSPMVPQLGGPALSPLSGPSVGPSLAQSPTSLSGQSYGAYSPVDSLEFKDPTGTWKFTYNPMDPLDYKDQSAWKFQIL

On to ATTAGC, for which the binding signal was 1.17 fold enrichment (6-mer frequency, TF over GST control) in assay [1]; 1.08 fold enrichment (6-mer frequency, TF over GST control) in assay [2]; 1.08 fold enrichment (6-mer frequency, TF over GST control) in assay [3]; 1.15 fold enrichment (6-mer frequency, TF over GST control) in assay [4]; 1.11 fold enrichment (6-mer frequency, TF over GST control) in [5]; 1.07 fold enrichment (6-mer frequency, TF over GST control) in assay [6]. Besides, the binding signal was 1.03 fold enrichment (6-mer frequency, TF over GST control) in assay [7]; 1.09 fold enrichment (6-mer frequency, TF over GST control) in [8]; 1.05 fold enrichment (6-mer frequency, TF over GST control) in [9]; 1.04 fold enrichment (6-mer frequency, TF over GST control) in assay [10]; 1.87 fold enrichment (6-mer frequency, TF over GST control) in assay [11]; 1.22 fold enrichment (6-mer frequency, TF over GST control) in assay [12]. The binding signal in [13] is 1.15 fold enrichment (6-mer frequency, TF over GST control); in [14] it was 1.14 fold enrichment (6-mer frequency, TF over GST control); in assay [15], 1.13 fold enrichment (6-mer frequency, TF over GST control); in [16], 1.14 fold enrichment (6-mer frequency, TF over GST control); in assay [17] it was 2.83 fold enrichment (6-mer frequency, TF over GST control); in [18], 1.16 fold enrichment (6-mer frequency, TF over GST control).
